The supplement of paper PMC10849652
About 7,900 targets were measured; listed, in parts, are those with a hit and a random draw of the rest. About 0.6% of all pairs of compound and target were hits. A number with no mark means an inactive call.

Tests used:
Assay in all cases: log2 fold change, soluble protein after heating vs DMSO (PISA); higher = thermal stabilisation; K562 cells, 10 uM, 30 min; active = over 0.2 and 3.5 SD of the protein, either way, in both replicates (recomputed)
IRAK-1-4 Inhibitor I = compound: C1COCCN1CCN2C3=CC=CC=C3N=C2NC(=O)C4=CC(=CC=C4)[N+](=O)[O-] [IRAK-1-4 Inhibitor I]
Summary of the method: (§1)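 K562 cells at 2×10^6 cells/mL were exposed to 10 μM compound for 30 min, then aliquots were heated for 3 min across 48°C-58°C, pooled, and extracted in PBS containing 0.5% NP-40 at 4°C. The supernatant after 21,000xg for 90 min was taken as soluble protein and measured by TMTpro 16plex LC-MS/MS with channel sums equalised. Thermal stability is reported relative to control samples, with values from duplicates. Fold changes are given on a log2 scale.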

ibrutinib = compound: C=CC(=O)N1CCC[C@@H](n2nc(-c3ccc(Oc4ccccc4)cc3)c3c(N)ncnc32)C1 [ibrutinib]
Summary of the method: as §1

[1] = compound: CC(=O)c1cnc2ccc(-c3cc(Cl)c(O)c(Cl)c3)nc2c1N[C@H]1CC[C@H](CN(C)C)CC1
Summary of the method: as §1

ralimetinib = compound: CC(C)(C)Cn1c(N)nc2ccc(-c3[nH]c(C(C)(C)C)nc3-c3ccc(F)cc3)nc21 [ralimetinib]
Summary of the method: as §1

[2] = compound: CC(C)(O)CC(=O)NCCn1ccc2ncnc(Nc3ccc(Oc4cccc(C(F)(F)F)c4)c(Cl)c3)c21
Summary of the method: as §1

[3] = compound: CC(C)C1=C2N=C(C=C(N2N=C1)NCC3=CC=CC=C3)NCCCCCCN
Summary of the method: as §1

[4] = compound: CC(C)C[C@@H](C=O)NC(=O)[C@H](CC(C)C)NC(=O)[C@H](CC(C)C)NC(=O)OCc1ccccc1
Summary of the method: as §1

pinometostat = compound: CC(C)N(C[C@H]1O[C@@H](n2cnc3c(N)ncnc32)[C@H](O)[C@@H]1O)[C@H]1C[C@@H](CCc2nc3cc(C(C)(C)C)ccc3[nH]2)C1 [pinometostat]
Summary of the method: as §1

[5] = compound: CC1=C(C(CC(=O)N1)C2=CC=C(C=C2)C(F)(F)F)C(=O)NC3=C(C=C4C(=C3)C=NN4)F
Summary of the method: as §1

[6] = compound: CC1=C(C2=C(C=C1)C(=O)C3=CC=CC=C3N2CCCN)C
Summary of the method: as §1

[7] = compound: CC1=C(C=C(C=C1)NC(=O)C2=CC(=CC=C2)C(C)(C)C#N)NC3=CC4=C(C=C3)N=CN(C4=O)C
Summary of the method: as §1

[8] = compound: CC1=C(C=C(C=C1)NC(=O)C2=CC(=CC=C2)N(C)C)NC(=O)C3=CC=C(C=C3)O
Summary of the method: as §1

[9] = compound: CC1=CC=C(C=C1)SC2=C3C=C(SC3=CN=C2)C(=O)N
Summary of the method: as §1

[10] = compound: CC1=NC(=CC=C1)C2=C(N=C(N2)C(C)(C)C)C3=CC4=NC=CN=C4C=C3
Summary of the method: as §1

Nexturastat A = compound: CCCCN(Cc1ccc(C(=O)NO)cc1)C(=O)Nc1ccccc1 [Nexturastat A]
Summary of the method: as §1

vemurafenib = compound: CCCS(=O)(=O)Nc1ccc(F)c(C(=O)c2c[nH]c3ncc(-c4ccc(Cl)cc4)cc23)c1F [vemurafenib]
Summary of the method: as §1

[11] = compound: CCCS(=O)(=O)Nc1ccc(F)c(C(=O)c2c[nH]c3ncc(Cl)cc23)c1F
Summary of the method: as §1

[12] = compound: CCCc1cc(C)[nH]c(=O)c1CNC(=O)c1cc(-c2ccnc(N3CCN(C)CC3)c2)cc2c1cnn2C(C)C
Summary of the method: as §1

givinostat = compound: CCN(CC)Cc1ccc2cc(COC(=O)Nc3ccc(C(=O)NO)cc3)ccc2c1 [givinostat]
Summary of the method: as §1

barasertib = compound: CCN(CCCOc1ccc2c(Nc3cc(CC(=O)Nc4cccc(F)c4)[nH]n3)ncnc2c1)CCOP(=O)(O)O [barasertib]
Summary of the method: as §1

Chain of UniProt A6NHL2 (A6NHL2 whole entry, looked up): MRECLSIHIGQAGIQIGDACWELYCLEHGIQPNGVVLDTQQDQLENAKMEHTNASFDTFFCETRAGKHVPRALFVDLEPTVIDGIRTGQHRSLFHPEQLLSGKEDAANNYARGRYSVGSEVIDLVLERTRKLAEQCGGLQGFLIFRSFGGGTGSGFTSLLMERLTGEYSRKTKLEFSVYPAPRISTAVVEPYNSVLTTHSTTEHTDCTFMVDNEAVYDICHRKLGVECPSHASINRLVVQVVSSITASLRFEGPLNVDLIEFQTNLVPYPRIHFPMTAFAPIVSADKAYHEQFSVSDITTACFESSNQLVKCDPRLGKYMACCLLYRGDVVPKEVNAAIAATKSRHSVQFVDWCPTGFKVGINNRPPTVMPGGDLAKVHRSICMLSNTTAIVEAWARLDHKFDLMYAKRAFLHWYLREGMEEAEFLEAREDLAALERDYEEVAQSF
Chain of UniProt A0PJW6 (A0PJW6 whole entry, looked up): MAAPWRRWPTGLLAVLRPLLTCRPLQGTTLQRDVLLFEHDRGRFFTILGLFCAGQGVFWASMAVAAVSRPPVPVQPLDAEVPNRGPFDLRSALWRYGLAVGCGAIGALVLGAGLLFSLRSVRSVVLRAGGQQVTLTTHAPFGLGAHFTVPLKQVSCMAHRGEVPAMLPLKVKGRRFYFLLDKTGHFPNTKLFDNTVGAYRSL
Chain of UniProt Q9UDW1 (Q9UDW1 whole entry, looked up): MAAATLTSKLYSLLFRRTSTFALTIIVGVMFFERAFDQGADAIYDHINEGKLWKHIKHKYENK
Chain of UniProt Q8NCE0 (Q8NCE0 whole entry, looked up): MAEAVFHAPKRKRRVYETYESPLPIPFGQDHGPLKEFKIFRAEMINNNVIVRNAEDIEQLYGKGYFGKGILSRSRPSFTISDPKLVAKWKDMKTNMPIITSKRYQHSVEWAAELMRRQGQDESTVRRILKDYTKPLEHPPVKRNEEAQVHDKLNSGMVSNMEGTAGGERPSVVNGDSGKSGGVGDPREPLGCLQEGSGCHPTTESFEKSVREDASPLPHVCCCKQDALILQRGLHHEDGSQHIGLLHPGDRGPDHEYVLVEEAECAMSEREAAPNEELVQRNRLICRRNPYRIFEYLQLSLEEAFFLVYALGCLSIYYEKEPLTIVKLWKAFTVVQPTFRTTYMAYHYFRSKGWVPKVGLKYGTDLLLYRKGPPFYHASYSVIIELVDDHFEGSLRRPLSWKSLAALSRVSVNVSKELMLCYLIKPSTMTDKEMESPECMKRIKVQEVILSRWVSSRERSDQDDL
Chain of UniProt A3KMH1 (A3KMH1 whole entry, looked up): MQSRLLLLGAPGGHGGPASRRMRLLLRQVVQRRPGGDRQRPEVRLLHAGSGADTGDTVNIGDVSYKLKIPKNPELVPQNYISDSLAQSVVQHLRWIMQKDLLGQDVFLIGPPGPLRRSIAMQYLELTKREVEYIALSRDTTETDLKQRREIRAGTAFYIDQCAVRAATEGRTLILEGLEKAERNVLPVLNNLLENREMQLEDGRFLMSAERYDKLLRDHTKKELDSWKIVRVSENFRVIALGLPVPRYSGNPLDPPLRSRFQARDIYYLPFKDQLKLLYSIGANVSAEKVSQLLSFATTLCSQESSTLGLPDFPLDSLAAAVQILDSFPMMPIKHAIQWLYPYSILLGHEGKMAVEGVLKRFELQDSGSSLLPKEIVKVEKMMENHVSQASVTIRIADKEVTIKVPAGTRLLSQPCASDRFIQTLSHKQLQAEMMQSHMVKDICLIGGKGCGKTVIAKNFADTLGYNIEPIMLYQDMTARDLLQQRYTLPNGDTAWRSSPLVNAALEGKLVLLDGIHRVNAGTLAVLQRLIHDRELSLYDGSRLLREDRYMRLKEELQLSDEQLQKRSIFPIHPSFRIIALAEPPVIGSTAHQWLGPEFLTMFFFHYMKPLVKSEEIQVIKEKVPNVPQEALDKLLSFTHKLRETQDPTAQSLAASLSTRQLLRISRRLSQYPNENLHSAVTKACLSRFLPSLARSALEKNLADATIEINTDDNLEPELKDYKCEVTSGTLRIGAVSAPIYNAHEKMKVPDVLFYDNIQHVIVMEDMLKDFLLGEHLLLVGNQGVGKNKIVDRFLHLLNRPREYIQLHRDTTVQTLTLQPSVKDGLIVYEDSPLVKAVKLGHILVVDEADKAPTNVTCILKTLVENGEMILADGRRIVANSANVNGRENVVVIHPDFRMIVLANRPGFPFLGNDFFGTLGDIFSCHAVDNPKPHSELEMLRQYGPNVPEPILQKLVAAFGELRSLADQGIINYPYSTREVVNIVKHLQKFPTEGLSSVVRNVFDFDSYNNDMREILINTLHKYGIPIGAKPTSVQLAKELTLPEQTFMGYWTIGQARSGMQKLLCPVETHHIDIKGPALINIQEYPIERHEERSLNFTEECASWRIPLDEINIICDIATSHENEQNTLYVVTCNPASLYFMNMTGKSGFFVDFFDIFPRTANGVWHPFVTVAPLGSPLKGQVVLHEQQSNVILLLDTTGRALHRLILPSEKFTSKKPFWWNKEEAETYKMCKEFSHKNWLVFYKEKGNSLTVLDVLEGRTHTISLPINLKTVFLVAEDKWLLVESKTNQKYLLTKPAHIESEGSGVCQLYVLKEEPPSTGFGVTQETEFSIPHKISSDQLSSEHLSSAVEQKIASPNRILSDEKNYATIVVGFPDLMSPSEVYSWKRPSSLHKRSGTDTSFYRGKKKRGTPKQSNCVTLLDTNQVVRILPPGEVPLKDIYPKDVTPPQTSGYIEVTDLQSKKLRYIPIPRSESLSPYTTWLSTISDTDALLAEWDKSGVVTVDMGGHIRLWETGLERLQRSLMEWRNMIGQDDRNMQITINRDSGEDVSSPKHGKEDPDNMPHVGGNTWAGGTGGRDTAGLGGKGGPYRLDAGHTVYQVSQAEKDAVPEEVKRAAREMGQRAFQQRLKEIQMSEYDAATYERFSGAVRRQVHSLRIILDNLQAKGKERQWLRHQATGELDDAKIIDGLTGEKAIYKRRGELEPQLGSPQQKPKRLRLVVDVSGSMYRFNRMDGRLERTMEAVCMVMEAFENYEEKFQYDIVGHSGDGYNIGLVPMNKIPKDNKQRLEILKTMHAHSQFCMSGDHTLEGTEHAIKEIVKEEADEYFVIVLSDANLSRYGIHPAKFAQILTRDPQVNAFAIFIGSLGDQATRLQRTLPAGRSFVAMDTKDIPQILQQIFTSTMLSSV
Chain of UniProt O94967 (O94967 whole entry, looked up): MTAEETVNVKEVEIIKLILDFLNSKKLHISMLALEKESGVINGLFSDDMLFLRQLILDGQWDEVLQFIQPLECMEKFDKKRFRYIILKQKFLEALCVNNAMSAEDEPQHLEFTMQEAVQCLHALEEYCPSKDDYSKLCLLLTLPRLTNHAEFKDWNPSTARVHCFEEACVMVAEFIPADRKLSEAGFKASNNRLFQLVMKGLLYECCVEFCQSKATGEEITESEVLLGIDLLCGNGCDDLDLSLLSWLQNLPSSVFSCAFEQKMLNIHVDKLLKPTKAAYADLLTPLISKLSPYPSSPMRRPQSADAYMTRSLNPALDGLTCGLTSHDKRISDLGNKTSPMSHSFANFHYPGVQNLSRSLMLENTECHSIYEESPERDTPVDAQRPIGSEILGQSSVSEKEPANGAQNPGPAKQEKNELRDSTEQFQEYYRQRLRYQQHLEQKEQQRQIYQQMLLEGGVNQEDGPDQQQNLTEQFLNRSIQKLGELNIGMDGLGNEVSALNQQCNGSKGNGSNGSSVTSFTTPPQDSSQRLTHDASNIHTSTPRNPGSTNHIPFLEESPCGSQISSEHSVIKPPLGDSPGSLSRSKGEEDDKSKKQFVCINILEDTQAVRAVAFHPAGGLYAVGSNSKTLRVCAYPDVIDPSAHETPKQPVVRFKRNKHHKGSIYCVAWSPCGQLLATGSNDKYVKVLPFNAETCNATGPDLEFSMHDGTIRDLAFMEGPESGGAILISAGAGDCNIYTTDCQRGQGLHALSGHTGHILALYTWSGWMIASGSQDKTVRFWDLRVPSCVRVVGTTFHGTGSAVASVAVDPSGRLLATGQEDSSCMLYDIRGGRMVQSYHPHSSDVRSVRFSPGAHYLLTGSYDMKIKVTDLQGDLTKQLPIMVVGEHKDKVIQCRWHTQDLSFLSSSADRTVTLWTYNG
Chain of UniProt Q9UHP3 (Q9UHP3 whole entry, looked up): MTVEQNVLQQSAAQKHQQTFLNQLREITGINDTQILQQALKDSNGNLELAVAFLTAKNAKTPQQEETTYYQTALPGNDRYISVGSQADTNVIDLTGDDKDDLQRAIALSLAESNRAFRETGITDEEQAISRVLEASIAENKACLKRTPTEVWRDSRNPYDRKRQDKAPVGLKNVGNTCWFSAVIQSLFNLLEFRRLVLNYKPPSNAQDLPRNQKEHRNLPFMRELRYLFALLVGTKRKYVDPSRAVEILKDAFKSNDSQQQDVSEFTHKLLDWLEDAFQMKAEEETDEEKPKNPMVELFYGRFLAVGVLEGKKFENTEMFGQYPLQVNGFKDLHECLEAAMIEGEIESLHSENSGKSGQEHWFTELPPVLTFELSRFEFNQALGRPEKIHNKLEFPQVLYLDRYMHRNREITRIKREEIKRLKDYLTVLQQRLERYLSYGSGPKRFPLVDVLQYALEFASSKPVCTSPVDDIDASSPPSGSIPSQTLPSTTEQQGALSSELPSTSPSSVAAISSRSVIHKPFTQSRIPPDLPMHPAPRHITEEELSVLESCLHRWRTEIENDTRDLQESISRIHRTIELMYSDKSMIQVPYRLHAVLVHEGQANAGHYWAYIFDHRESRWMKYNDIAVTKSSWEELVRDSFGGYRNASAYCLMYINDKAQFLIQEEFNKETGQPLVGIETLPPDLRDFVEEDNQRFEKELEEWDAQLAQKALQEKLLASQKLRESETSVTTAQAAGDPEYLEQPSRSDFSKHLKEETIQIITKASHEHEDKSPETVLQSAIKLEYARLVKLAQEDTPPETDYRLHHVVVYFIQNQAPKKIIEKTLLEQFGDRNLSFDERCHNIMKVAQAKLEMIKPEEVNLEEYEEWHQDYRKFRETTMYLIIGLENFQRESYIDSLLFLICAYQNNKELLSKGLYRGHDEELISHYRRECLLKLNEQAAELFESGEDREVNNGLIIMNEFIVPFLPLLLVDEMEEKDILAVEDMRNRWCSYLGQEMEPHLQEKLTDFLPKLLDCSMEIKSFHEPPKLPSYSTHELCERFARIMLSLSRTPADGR

Target	log2 fold change (IRAK-1-4 Inhibitor I)	log2 fold change (ibrutinib)	log2 fold change [1]	log2 fold change (ralimetinib)	log2 fold change [2]	log2 fold change [3]	log2 fold change [4]	log2 fold change (pinometostat)	log2 fold change [5]	log2 fold change [6]	log2 fold change [7]	log2 fold change [8]	log2 fold change [9]	log2 fold change [10]	log2 fold change (Nexturastat A)	log2 fold change (vemurafenib)	log2 fold change [11]	log2 fold change [12]	log2 fold change (givinostat)	log2 fold change (barasertib)
WDR47 (UniProt O94967)	-0.089	0.055	0.028	-0.005	-0.03	0.028	-0.048	-0.017	0.024	0.015	-0.031	-0.031	0.07	0.127	-0.048	-0.023	-0.045	-0.004	0.004	-0.007
TSEN2 (UniProt Q8NCE0)	0.073	-0.022	-0.116	-0.034	-0.127	0.033	-0.001	0.004	0.055	0.027	0.306 (active)	0.015	0.014	-0.02	-0.013	0.058	0.063	0.097	0.012	0.073
TOMM5 isoform 2 (UniProt Q8N4H5)	0.037	0.01	-0.033	-0.099	-0.048	0.221	0.036	0.148	-0.004	0.003	-0.009	0.367	0.005	0.084	0.025	0	-0.011	0.141	-0.029	0.03
TMEM223 (UniProt A0PJW6)	0.039	0.006	-0.101	-0.009	0.114	-0.063	0	-0.019	-0.087	0.042	0.034	-0.001	-0.026	0.058	-0.13	0.084	0.055	-0.128	0.002	0.041
VWA8 (UniProt A3KMH1)	0.022	-0.015	-0.041	0.016	-0.115	-0.149	-0.032	-0.004	0.009	0.021	-0.07	0.042	0.023	0.019	-0.059	0.034	0.011	0.032	0.025	0.022
UQCR10 (UniProt Q9UDW1)	0.036	0.019	-0.077	-0.05	-0.056	0.031	-0.127	-0.016	-0.008	0.057	0.103	-0.086	0.069	-0.014	-0.049	-0.042	-0.018	0.007	-0.05	-0.042
USP25 isoform 3 (UniProt Q9UHP3)	0.002	-0.002	-0.019	-0.027	0.015	0.001	0.052	0.001	0.043	0.002	0.004	0.008	-0.009	0.045	-0.029	0.04	0.027	0.024	0.015	0.02
TUBAL3 (UniProt A6NHL2)	-0.046	-0.005	-0.039	-0.044	-0.047	0.003	-0.102	-0.108	0.11	-0.094	0.152	-0.062	0.005	0.094	-0.106	0.121	-0.033	-0.207	0.006	-0.028
